# Data as given in the supplement of paper PMC8728848.
# Only a selection was taken, and the strongest signals are over-represented in it overall.
# B1: SBD-G4S3-Fc (protein)
# chain: MASIPSSASVQLDSYNYDGSTFSGKIYVKNIAYSKKVTVVYADGSDNWNNNGNIIAASFSGPISGSNYEYWTFSASVKGIKEFYIKYEVSGKTYYDNNNSANYQVSTGGGGSGGGGSGGGGSEFVPRDCGCKPCICTVPEVSSVFIFPPKPKDVLTITLTPKVTCVVVDISKDDPEVQFSWFVDDVEVHTAQTQPREEQFNSTFRSVSELPIMHQDWLNGKEFKCRVNSAAFPAPIEKTISKTKGRPKAPQVYTIPPPKEQMAKDKVSLTCMITDFFPEDITVEWQWNGQPAENYKNTQPIMDTDGSYFVYSKLNVQKSNWEAGNTFTCSVLHEGLHNHHTEKSLSHSPGAA
# How the values were obtained:
# Assay in all cases: glycan array binding signal (z-score within array); higher = stronger binding
# Details in all cases: glycan notation: IUPAC condensed, linker removed
# [1] = biological target: Fuc(a1-2)Gal(b1-3)GalNAc(b1-3)Gal(a1-4)Gal(b1-4)Glc
# How it was run: (§1)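 Negative Z-scores can be read as non-binding. The Z-score is calculated within each array and then averaged across arrays of one protein sequence at different concentrations or buffers and across linkers. Arrays, 3228 in all, were curated from the Consortium for Functional Glycomics database and kept only where the protein sequence was available.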
# [2] = biological target: Fuc(a1-2)Gal(b1-3)GlcNAc(b1-3)[Neu5Ac(a2-6)Gal(b1-4)GlcNAc(b1-6)]Gal(b1-4)Glc
# How it was run: as §1
# [3] = biological target: Fuc(a1-2)Gal(b1-3)GlcNAc6S
# How it was run: as §1
# [4] = biological target: Fuc(a1-2)Gal(b1-3)[Fuc(a1-4)]GlcNAc(b1-2)Man(a1-3)[Fuc(a1-2)Gal(b1-3)[Fuc(a1-4)]GlcNAc(b1-2)Man(a1-6)]Man(b1-4)GlcNAc(b1-4)[Fuc(a1-6)]GlcNAc(b1-4)[Fuc(a1-6)]GlcNAc
# How it was run: as §1
# Fuc(a1-2)Gal(b1-4)GlcNAc = biological target: Fuc(a1-2)Gal(b1-4)GlcNAc
# How it was run: as §1
# [5] = biological target: Fuc(a1-2)Gal(b1-4)GlcNAc(b1-3)Gal(b1-4)GlcNAc(b1-2)Man(a1-3)[Fuc(a1-2)Gal(b1-4)GlcNAc(b1-3)Gal(b1-4)GlcNAc(b1-2)Man(a1-6)]Man(b1-4)GlcNAc(b1-4)GlcNAc
# How it was run: as §1
# [6] = biological target: Fuc(a1-2)Gal(b1-4)GlcNAc(b1-3)Gal(b1-4)GlcNAc(b1-3)Gal(b1-4)GlcNAc
# How it was run: as §1
# [7] = biological target: Fuc(a1-2)Gal(b1-4)[Fuc(a1-3)]GlcNAc
# How it was run: as §1
# [8] = biological target: Fuc(a1-2)Gal(b1-4)[Fuc(a1-3)]GlcNAc(b1-3)GalNAc
# How it was run: as §1
# [9] = biological target: Fuc(a1-2)[Gal(a1-4)]Gal(b1-4)GlcNAc
# How it was run: as §1
# [10] = biological target: Fuc(a1-2)[GalNAc(a1-3)]Gal(b1-3)GalNAc(a1-3)[Fuc(a1-2)]Gal(b1-4)GlcNAc
# How it was run: as §1
# [11] = biological target: Fuc(a1-2)[GalNAc(a1-3)]Gal(b1-3)GalNAc(b1-3)Gal(a1-4)Gal(b1-4)Glc
# How it was run: as §1
# [12] = biological target: Fuc(a1-2)[GalNAc(a1-3)]Gal(b1-4)GlcNAc(b1-2)Man(a1-3)[Fuc(a1-2)[GalNAc(a1-3)]Gal(b1-4)GlcNAc(b1-2)Man(a1-6)]Man(b1-4)GlcNAc(b1-4)GlcNAc
# How it was run: as §1
# [13] = biological target: Fuc(a1-2)[GalNAc(a1-3)]Gal(b1-4)GlcNAc(b1-3)[Fuc(a1-2)[GalNAc(a1-3)]Gal(b1-4)GlcNAc(b1-6)]GalNAc
# How it was run: as §1
# [14] = biological target: Gal(a1-3)Gal(b1-3)GlcNAc(b1-2)Man(a1-3)[Gal(a1-3)Gal(b1-3)GlcNAc(b1-2)Man(a1-6)]Man(b1-4)GlcNAc(b1-4)GlcNAc
# How it was run: as §1
# [15] = biological target: Gal(a1-3)Gal(b1-4)GlcNAc(b1-2)Man
# How it was run: as §1
# [16] = biological target: Gal(a1-3)Gal(b1-4)GlcNAc(b1-3)GalNAc
# How it was run: as §1
# [17] = biological target: Gal(a1-3)[Gal(a1-4)]Gal(b1-4)GlcNAc
# How it was run: as §1
# [18] = biological target: Gal(b1-3)GalNAc(a1-3)[Fuc(a1-2)]Gal(b1-4)Glc
# How it was run: as §1
# [19] = biological target: Gal(b1-3)GalNAc(b1-3)Gal(a1-4)Gal(b1-4)Glc
# How it was run: as §1
# Gal(b1-3)GlcNAc(b1-2)Man = biological target: Gal(b1-3)GlcNAc(b1-2)Man
# How it was run: as §1
# [20] = biological target: Gal(b1-3)GlcNAc(b1-2)[Gal(b1-3)GlcNAc(b1-6)]Man(a1-6)[Gal(b1-3)GlcNAc(b1-2)Man(a1-3)]Man(b1-4)GlcNAc(b1-4)GlcNAc
# How it was run: as §1
# [21] = biological target: Gal(b1-3)GlcNAc(b1-6)Gal(b1-4)GlcNAc
# How it was run: as §1
# [22] = biological target: Gal(b1-3)[Neu5Ac(b2-6)]GalNAc
# How it was run: as §1
# [23] = biological target: Gal(b1-4)GlcNAc(b1-2)Man(a1-3)Man(b1-4)GlcNAc(b1-4)GlcNAc
# How it was run: as §1
# [24] = biological target: Gal(b1-4)GlcNAc(b1-2)Man(a1-3)[GlcNAc(b1-2)Man(a1-6)]Man(b1-4)GlcNAc(b1-4)GlcNAc
# How it was run: as §1
# [25] = biological target: Gal(b1-4)GlcNAc(b1-2)Man(a1-6)[Man(a1-3)]Man(b1-4)GlcNAc(b1-4)GlcNAc
# How it was run: as §1
# [26] = biological target: Gal(b1-4)GlcNAc(b1-2)[Gal(b1-4)GlcNAc(b1-6)]Man(a1-6)[GlcNAc(b1-4)][Gal(b1-4)GlcNAc(b1-2)Man(a1-3)]Man(b1-4)GlcNAc(b1-4)GlcNAc
# How it was run: as §1
# [27] = biological target: Gal(b1-4)GlcNAc(b1-3)Gal(b1-4)Glc
# How it was run: as §1
# [28] = biological target: Gal(b1-4)GlcNAc(b1-3)Gal(b1-4)GlcNAc
# How it was run: as §1
binder,measurement,setting,value
B1,glycan array binding signal (z-score),[1],-0.249
same,glycan array binding signal (z-score),[2],-0.478
same,glycan array binding signal (z-score),[3],-0.371
same,glycan array binding signal (z-score),[4],0.339
same,glycan array binding signal (z-score),Fuc(a1-2)Gal(b1-4)GlcNAc,-0.284
same,glycan array binding signal (z-score),[5],1.23
same,glycan array binding signal (z-score),[6],-0.034
same,glycan array binding signal (z-score),[7],0.134
same,glycan array binding signal (z-score),[8],0.32
same,glycan array binding signal (z-score),[9],-0.203
same,glycan array binding signal (z-score),[10],5.6
same,glycan array binding signal (z-score),[11],0.07
same,glycan array binding signal (z-score),[12],0.007
same,glycan array binding signal (z-score),[13],-0.2
same,glycan array binding signal (z-score),[14],1.16
same,glycan array binding signal (z-score),[15],-0.234
same,glycan array binding signal (z-score),[16],0.357
same,glycan array binding signal (z-score),[17],1.33
same,glycan array binding signal (z-score),[18],-0.267
same,glycan array binding signal (z-score),[19],0.103
same,glycan array binding signal (z-score),Gal(b1-3)GlcNAc(b1-2)Man,-0.388
same,glycan array binding signal (z-score),[20],-0.089
same,glycan array binding signal (z-score),[21],-0.401
same,glycan array binding signal (z-score),[22],-0.146
same,glycan array binding signal (z-score),[23],0.225
same,glycan array binding signal (z-score),[24],-0.37
same,glycan array binding signal (z-score),[25],0.054
same,glycan array binding signal (z-score),[26],0.227
same,glycan array binding signal (z-score),[27],-0.301
same,glycan array binding signal (z-score),[28],-0.054
